Growth inhibition data for eight compounds are collected here from PubChem BioAssay (NCI).

The nature of the assay: NCI Yeast Anticancer Drug Screen. Data for the wt2 strain (AID 169).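 Also: 0% = growth of vehicle-treated yeast cultures.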 Conditions: S. cerevisiae wt2 strain growth inhibition, active compounds read high. As to the method:
Growth inhibition of yeast strains with defined genetic alterations is measured as a screen for potential anti-cancer activity. Selected strains with alterations in DNA damage repair or cell cycle control were exposed to compounds and growth inhibition was measured relative to vehicle treated controls. The strain used in this assay is wt2

The panel holds about 79,000 compounds, 15% with a hit somewhere; the sample as a whole holds those more often. Values without a mark were called inactive. Activity calls are given as the source filed them. Rule as the data show it: active = growth inhibition above about 70%; inactive = the rest.

Turning to `Cc1cccc(C(C)(C)C)c1NC(=O)C(C#N)C1=C(Cl)C(=O)c2ccccc2C1=O` (stereo not given), the growth inhibition (at 1.2 µM) is -21%; the growth inhibition (at 3.7 µM) was 6%; the growth inhibition (at 11.0 µM) is 74% (active); the growth inhibition (at 33.0 µM) was 97% (active); the growth inhibition (at 100.0 µM) is 94% (active).
With `CN(C)[C@@H]1C(=O)C(C(N)=O)=C(O)[C@@]2(O)C(=O)C3=C(O)c4c(O)cccc4C[C@H]3C[C@@H]12`, the growth inhibition is, setting by setting: (at 1.2 µM) 9%; (at 3.7 µM) 14%; (at 11.0 µM) 52%; (at 33.0 µM) 99% (active); (at 100.0 µM) 99% (active).
For the compound `CN1CCN(C(=O)/C=C/C(=O)c2ccccc2)CC1`, the growth inhibition is 1% (at 1.2 µM); 10% (at 3.7 µM); 36% (at 11.0 µM); 76% (active) (at 33.0 µM); 93% (active) (at 100.0 µM).
For `CCOC(=O)c1[nH]cc(C)c1-c1cccn1-c1ccc(Cl)cc1[N+](=O)[O-]`, in that order: -20%, -23%, -17%, 84% (active) and 93% (active).
For `Cc1cc(-c2cc(C)c(O)c(C(C)(C)C)c2)cc(C(C)(C)C)c1O`, in that order: -32%, -18%, -17%, 4% and 66%.
For the compound `CCOC(=O)C#Cc1ccc([N+](=O)[O-])cc1`, the growth inhibition is -1% (at 1.2 µM); 1% (at 3.7 µM); 4% (at 11.0 µM); 7% (at 33.0 µM); 11% (at 100.0 µM).
For `CCC(C)OC(=O)Nc1ccc(C)c(NC(=O)OC(C)CC)c1` (stereo not given), in that order: 0%, 1%, -2%, 6% and 96% (active).
`CC(O)=NC(Cc1ccc2ccccc2c1)C(O)=NC(Cc1ccc(Cl)cc1)C(O)=NC(Cc1c[nH]c2ccccc12)C(O)=NC(CO)C(O)=NC(Cc1ccc(O)cc1)C(O)=NC(CCCN=C(N)N)C(O)=NC(CC(C)C)C(O)=NC(CCCN=C(N)N)C(=O)N1CCCC1C(O)=NC(C)C(=N)O` (stereo not given): the growth inhibition by setting is: (at 1.2 µM) -9%; (at 3.7 µM) -10%; (at 11.0 µM) -2%; (at 33.0 µM) 11%; (at 100.0 µM) 2%.
